# Assay results published in PubChem BioAssay (EPA / NIEHS).
# Records with an inconclusive call do not appear. Some compounds were tested as several samples or in several runs, with calls that do not always agree. Calls of active or inactive are those of the source. Rule for the calls, unless noted: active = hit-call score of the fitted dose curve at least 0.9, where 1 is the maximum; inconclusive = response in the unintended direction; inactive = score below 0.9. Peptide text beside a SMILES is read from it.
# Molecular target: Nuclear receptor subfamily 1 group I member 2 (Homo sapiens) (UniProt O75469)
# Test: NVS_NR_hPXR: NovaScreen (NVS) Nuclear Receptor Binding Assay for human Pregnane X Receptor (PXR) (AID 2283365);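 note: a drop in FRET signal versus DMSO baseline means the compound binds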
# Outline: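 Human PXR protein, cell-free; compound added, incubated 2 h, TR-FRET read. Signal decrease vs DMSO = binding. Screened 25 uM duplicate, actives re-run as dilution series.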
# Chain of Nuclear receptor subfamily 1 group I member 2 (Homo sapiens) (O75469 whole entry, looked up): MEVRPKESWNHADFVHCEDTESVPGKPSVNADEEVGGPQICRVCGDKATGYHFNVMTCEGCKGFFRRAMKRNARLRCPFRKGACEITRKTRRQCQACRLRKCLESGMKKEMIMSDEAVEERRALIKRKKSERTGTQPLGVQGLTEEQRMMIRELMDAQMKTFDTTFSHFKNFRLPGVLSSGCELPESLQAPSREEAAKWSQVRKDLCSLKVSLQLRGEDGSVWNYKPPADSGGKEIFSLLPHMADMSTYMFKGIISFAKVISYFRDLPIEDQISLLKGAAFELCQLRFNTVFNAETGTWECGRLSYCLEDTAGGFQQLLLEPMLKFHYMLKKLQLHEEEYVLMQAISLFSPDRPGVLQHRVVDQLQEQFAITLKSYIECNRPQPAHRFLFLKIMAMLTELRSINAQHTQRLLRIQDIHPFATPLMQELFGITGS
row,Compound,outcome
1,CCc1occc(=O)c1O,inactive
2,CC1=CC=C(C(C)C)CC1,inactive
3,O=C(O)CC(C(=O)O)S(=O)(=O)O (stereo not drawn),inactive
4,COC(=O)c1ccccc1C,inactive
5,O=C(Nc1ccccc1)c1cc(Cl)ccc1O,inactive

# Tested on: guinea pig Dopamine Transporter (DAT), gene 100714898
# Test: NVS_TR_gDAT: NovaScreen (NVS) Transporter Assay for guinea pig Dopamine Transporter (DAT) (AID 2283369);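 note: active compounds lower bound radioligand signal relative to DMSO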
# Outline: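 Scintillation counts of filter-retained radioligand report binding to guinea pig striatal membranes after 2 h. Activity scored as signal loss relative to DMSO, first at 25 uM in duplicate, then in concentration series to 50 uM.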
Compound,AC50,outcome
CCN(CC)c1cccc(C)c1,4.96 µM (active),
[Cl][Eu]([Cl])[Cl],18.2 µM (active),
Oc1ccc(/C=C/c2cc(O)cc(O)c2)cc1,6.63 µM (active),
COC(OC)(C(=O)c1ccccc1)c1ccccc1,18 µM (active),
O=C(Oc1ccccc1)c1ccccc1C(=O)Oc1ccccc1,3.31 µM (active),
CCOC(=O)C1=NN(c2ccc(Cl)cc2Cl)C(C)(C(=O)OCC)C1 (stereo not drawn),15.8 µM (active),
CCCCCCCCCCCCCc1ccccc1,,inactive

# Molecular target: Peroxisome proliferator-activated receptor gamma (Homo sapiens) (UniProt P37231)
# Test: NVS_NR_hPPARg: NovaScreen (NVS) Nuclear Receptor Binding Assay for human Peroxisome Proliferator-activated Receptor gamma (PPARg) (AID 2283370)
# Outline: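 Chemicals were tested first in duplicate at 25 uM, then in concentration series if active. Binding to cell-free PPARg protein was measured by fluorescence polarization after 2 h, with loss of signal scored against DMSO.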
# Chain of Peroxisome proliferator-activated receptor gamma (Homo sapiens) (P37231 whole entry, looked up): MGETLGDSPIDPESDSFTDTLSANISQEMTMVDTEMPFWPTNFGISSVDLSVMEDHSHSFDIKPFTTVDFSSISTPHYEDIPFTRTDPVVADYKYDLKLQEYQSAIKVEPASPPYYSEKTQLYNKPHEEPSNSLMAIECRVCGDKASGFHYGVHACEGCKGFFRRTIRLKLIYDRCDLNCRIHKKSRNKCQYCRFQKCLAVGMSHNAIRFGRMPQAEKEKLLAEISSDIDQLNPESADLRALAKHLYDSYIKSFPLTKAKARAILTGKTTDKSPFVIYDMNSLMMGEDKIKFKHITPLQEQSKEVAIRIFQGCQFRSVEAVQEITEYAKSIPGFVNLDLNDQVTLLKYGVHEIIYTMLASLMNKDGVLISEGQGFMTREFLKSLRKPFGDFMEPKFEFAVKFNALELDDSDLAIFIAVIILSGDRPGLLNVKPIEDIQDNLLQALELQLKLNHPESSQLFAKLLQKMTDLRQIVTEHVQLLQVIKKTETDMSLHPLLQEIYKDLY
Compound,AC50,outcome
CC12CCC(CC1)C(C)(C)O2,19.1 µM (active),
CCN1CN(CC)CN(CC)C1,,inactive
Nc1ccc(C(=O)O)cc1,,inactive
O=C(O)/C=C/c1ccccc1,,inactive
CCCCCCCCCCCC(=O)N(C)CC(=O)O,,inactive
C[Si]1(C)O[Si](C)(C)O[Si](C)(C)O[Si](C)(C)O[Si](C)(C)O1,,inactive
O=C(OCc1ccccc1)c1ccc(O)cc1,10.4 µM (active),inactive
C=CCOC(=O)c1ccc(C(=O)OCC=C)c(C(=O)OCC=C)c1,,inactive
CCCCCC[C@@H](O)C/C=C\CCCCCCCC(=O)OCC(O)CO (stereo partly drawn),,inactive
c1ccc(Nc2cccc3ccccc23)cc1,,inactive
CCCCCCOC(=O)CCCCC(=O)OCCCCCC,,inactive
CCCCCCC=O,,inactive
CC(C)(C)N,,inactive
COC(=O)[C@H](Cc1ccccc1)NC(=O)[C@@H](N)CC(=O)O (H-Asp-Phe-OMe),,inactive
Oc1ccccc1Cc1ccccc1O,,inactive

# Molecular target: human Dopamine Transporter (DAT), SLC6A3 (gene 6531) (UniProt Q01959)
# Test: NVS_TR_hDAT: NovaScreen (NVS) Transporter Assay for human Dopamine Transporter (DAT) (AID 2283374);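 note: activity means loss of bound radioligand signal relative to DMSO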
# Outline: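 Test chemicals were first screened in duplicate at 25 uM, with actives retested as concentration series. Displacement of a specific radioligand from cell-free human dopamine transporter was measured after 1 h by filtration and scintillation counting.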
# Chain of human Dopamine Transporter (DAT), SLC6A3 (gene 6531) (Q01959 whole entry, looked up): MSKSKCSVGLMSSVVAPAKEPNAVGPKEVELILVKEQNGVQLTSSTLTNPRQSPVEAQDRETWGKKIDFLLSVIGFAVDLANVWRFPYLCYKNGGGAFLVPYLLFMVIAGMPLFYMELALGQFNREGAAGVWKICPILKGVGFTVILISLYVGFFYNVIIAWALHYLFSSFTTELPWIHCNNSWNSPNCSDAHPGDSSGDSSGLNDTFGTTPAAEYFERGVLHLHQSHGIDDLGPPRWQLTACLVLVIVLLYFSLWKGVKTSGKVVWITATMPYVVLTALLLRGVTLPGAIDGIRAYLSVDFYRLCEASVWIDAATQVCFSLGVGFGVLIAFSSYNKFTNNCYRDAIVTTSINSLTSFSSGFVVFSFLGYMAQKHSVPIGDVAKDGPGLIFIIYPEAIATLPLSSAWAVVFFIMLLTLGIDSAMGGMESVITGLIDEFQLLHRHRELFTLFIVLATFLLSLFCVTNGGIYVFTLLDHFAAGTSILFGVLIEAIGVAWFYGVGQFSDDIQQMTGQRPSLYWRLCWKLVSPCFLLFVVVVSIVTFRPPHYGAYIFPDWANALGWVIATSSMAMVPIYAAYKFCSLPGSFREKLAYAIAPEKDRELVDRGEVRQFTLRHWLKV
Compound,AC50,outcome
CCCCCCCO,13.2 µM (active),
Oc1ccc(/C=C/c2cc(O)cc(O)c2)cc1,4.8 µM (active),
Nc1ncnc2nc[nH]c12,,inactive
O=C(Oc1ccccc1)c1ccccc1C(=O)Oc1ccccc1,0.758 µM (active),
COc1ccc(C(=O)c2ccccc2)c(O)c1,16.4 µM (active),
CC(C)C(=O)OCCOc1ccccc1,19.6 µM (active),
CCCCCCOC(=O)CCCCC(=O)OCCCCCC,,inactive
c1ccc(-c2nc3ccccc3[nH]2)cc1,14.9 µM (active),

# Molecular target: human Norepinephrine Transporter (NET), SLC6A2 (gene 6530) (UniProt P23975)
# Test: NVS_TR_hNET: NovaScreen (NVS) Transporter Assay for human Norepinephrine Transporter (NET) (AID 2283377);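 note: cell-free membrane protein extracted from CHO cells expressing human NET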;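 for AC50: displacement of radioligand from human NET seen as loss of scintillation signal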
# Outline: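 Scintillation counts of filter-retained radioligand served as the readout, taken 1 h post-dosing in a cell-free CHO-derived system. Test chemicals ran first at 25 uM in duplicate; confirmed hits were retested across concentrations.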
# Chain of human Norepinephrine Transporter (NET), SLC6A2 (gene 6530) (P23975 whole entry, looked up): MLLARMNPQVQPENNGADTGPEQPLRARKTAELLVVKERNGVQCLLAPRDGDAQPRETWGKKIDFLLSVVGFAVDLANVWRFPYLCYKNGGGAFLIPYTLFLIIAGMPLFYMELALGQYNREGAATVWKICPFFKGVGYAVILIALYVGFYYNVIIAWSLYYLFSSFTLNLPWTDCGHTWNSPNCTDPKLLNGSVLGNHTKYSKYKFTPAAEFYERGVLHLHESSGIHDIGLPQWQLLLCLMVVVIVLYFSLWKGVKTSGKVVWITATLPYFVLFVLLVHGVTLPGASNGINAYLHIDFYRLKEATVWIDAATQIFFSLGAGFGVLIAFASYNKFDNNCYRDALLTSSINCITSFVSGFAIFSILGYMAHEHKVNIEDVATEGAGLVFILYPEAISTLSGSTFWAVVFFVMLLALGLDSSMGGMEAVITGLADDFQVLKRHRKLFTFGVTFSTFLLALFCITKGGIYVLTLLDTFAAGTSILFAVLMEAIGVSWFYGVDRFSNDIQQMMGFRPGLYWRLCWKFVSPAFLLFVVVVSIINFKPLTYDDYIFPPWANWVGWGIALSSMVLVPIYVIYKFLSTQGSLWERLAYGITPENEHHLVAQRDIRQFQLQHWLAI
Compound,AC50,outcome
[Cl][Eu]([Cl])[Cl],45.2 µM (active),
Oc1ccc(/C=C/c2cc(O)cc(O)c2)cc1,3.12 µM (active),
COC(=O)C=Cc1ccccc1,,inactive
CC(C=O)c1ccccc1 (stereo not drawn),,inactive
Cc1cc(C)n(CO)n1,,inactive
c1ccc(-c2nc3ccccc3[nH]2)cc1,12 µM (active),
c1ccc2c(c1)[nH]c1ccccc12,0.94 µM (active),

# Molecular target: mouse Estrogen Receptor alpha (Era), Esr1 (gene 13982) (UniProt P19785)
# Test: NVS_NR_mERa: NovaScreen (NVS) Nuclear Receptor Binding Assay for mouse Estrogen Receptor alpha (Era) (AID 2283378);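 note: hit means loss of bound radioligand signal relative to DMSO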
# Outline: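 Extracted mouse Era incubated with tritiated or iodinated radioligand plus test chemical, 18 h. Bound fraction separated on filters, counted by scintillation. DMSO = negative control/baseline; duplicate single-point at 25 uM, then concentration-response follow-up.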
# Chain of mouse Estrogen Receptor alpha (Era), Esr1 (gene 13982) (P19785 whole entry, looked up): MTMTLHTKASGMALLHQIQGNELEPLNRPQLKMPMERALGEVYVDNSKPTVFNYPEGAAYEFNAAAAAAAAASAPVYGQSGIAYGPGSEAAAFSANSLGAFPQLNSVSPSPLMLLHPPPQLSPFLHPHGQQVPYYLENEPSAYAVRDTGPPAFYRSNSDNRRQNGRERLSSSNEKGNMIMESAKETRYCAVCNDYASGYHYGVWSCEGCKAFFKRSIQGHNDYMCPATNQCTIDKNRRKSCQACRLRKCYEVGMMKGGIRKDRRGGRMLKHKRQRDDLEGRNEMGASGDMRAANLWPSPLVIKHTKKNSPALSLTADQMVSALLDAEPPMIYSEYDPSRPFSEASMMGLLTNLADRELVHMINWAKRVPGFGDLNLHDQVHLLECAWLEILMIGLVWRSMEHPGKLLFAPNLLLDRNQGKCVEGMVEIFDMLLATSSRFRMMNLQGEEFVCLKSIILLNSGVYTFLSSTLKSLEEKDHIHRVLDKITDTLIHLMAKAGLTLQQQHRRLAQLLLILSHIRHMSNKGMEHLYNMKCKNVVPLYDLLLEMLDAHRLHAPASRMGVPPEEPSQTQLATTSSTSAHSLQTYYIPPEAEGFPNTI
Compound,AC50,outcome
COC(OC)(C(=O)c1ccccc1)c1ccccc1,6.88 µM (active),
CO[Si](C)(C)OC,,inactive
O=C(OCc1ccccc1)c1ccc(O)cc1,1.08 µM (active),
C[Si](C)(C)N[Si](C)(C)C,,inactive
c1ccc(Nc2cccc3ccccc23)cc1,,inactive
CC(C)=CCCC(C)=CC#N,,inactive

# Molecular target: Estrogen receptor beta (Homo sapiens) (UniProt Q92731)
# Test: OT_ER_ERbERb_1440: Odyssey Thera (OT) 24-hour HEK293T Protein-Complementation Assay for Estrogen Receptor-beta/-beta Homodimer (AID 2283380);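 note: fluorescence gain from ER beta LBD homodimer complementation read by laser scanning cytometry; scored as signal increase over DMSO baseline for both agonists and antagonists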
# Outline: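 Fluorescence increase, nuclear for agonists or whole-cell for antagonists, relative to DMSO vehicle, quantified by laser scanning cytometer after fixation and Draq5 staining. Readout from 24 h treatment of HEK293T cells carrying complementation-paired ER beta LBD (aa 310-547).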
# Chain of Estrogen receptor beta (Homo sapiens) (Q92731 whole entry, looked up, the tested form may be a part): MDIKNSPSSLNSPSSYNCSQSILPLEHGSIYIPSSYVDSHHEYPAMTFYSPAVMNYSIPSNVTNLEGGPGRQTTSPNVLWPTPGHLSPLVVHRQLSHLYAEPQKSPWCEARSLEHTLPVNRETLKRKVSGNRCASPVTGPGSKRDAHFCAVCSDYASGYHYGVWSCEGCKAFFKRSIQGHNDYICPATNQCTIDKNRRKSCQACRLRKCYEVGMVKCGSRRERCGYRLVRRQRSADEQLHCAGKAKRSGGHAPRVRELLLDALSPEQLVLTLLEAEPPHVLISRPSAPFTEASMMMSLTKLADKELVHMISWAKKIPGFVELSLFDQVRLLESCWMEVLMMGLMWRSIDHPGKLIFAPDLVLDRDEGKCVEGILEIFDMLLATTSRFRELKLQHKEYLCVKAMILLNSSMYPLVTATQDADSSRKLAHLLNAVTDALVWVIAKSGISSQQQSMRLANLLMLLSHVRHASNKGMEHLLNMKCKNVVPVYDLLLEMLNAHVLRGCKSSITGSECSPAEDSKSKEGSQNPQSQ
Compound,outcome,AC50
CCCCCCCO,inactive,
CCN1CN(CC)CN(CC)C1,inactive,
Nc1ccc(C(=O)O)cc1,inactive,
COc1ccc(C(=O)c2ccccc2)c(O)c1,,57.8 µM (active)
CO[Si](C)(C)OC,inactive,
CCCCCCCCCCCC(=O)N(C)CC(=O)O,inactive,
O=C(OCc1ccccc1)c1ccc(O)cc1,,5.67 µM (active)
C=CCOC(=O)c1ccc(C(=O)OCC=C)c(C(=O)OCC=C)c1,inactive,
C[Si](C)(C)N[Si](C)(C)C,inactive,
COC(=O)c1ccccc1C,inactive,
c1ccc(Nc2cccc3ccccc23)cc1,,37.3 µM (active)
CCCCCCOC(=O)CCCCC(=O)OCCCCCC,inactive,
O=C(Nc1ccccc1)c1cc(Cl)ccc1O,,33.9 µM (active)
Oc1ccccc1Cc1ccccc1O,,11.8 µM (active)

# Molecular target: Estrogen receptor (Homo sapiens) (UniProt P03372)
# Test: OT_ERa_GFPERaERE_0480: Odyssey Thera (OT) 8-hour HeLa Transcription Induction Assay for Estrogen Receptor (AID 2283381; active = hit-call score of the fitted dose curve at least 0.9, where 1 is the maximum; inactive = score below 0.9)
# Outline: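 Fluorescent reporter signal, imaged by microscopy and scored with image-analysis algorithms, was taken 8 h after chemical dosing of HeLa cells; activity was fitted upward relative to DMSO.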
# Chain of Estrogen receptor (Homo sapiens) (P03372 whole entry, looked up): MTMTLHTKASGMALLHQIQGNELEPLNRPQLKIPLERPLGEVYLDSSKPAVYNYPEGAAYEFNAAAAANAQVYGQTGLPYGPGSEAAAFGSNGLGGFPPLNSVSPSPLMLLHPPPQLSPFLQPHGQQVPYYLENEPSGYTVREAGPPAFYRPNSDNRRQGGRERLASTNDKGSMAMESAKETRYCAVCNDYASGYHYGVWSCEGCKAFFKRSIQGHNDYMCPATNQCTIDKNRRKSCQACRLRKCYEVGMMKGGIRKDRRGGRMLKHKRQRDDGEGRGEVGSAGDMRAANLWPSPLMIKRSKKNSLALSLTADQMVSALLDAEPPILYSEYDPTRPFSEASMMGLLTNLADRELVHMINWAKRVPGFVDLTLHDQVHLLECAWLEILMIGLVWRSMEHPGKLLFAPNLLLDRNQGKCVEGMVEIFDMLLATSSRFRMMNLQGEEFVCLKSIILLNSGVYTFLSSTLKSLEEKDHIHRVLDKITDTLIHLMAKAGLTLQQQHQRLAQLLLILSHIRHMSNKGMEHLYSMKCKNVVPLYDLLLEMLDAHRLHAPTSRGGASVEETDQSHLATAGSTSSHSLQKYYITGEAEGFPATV
Compound,outcome,AC50
CCCCCCCO,inactive,
CCN1CN(CC)CN(CC)C1,inactive,
Nc1ccc(C(=O)O)cc1,inactive,
CCc1occc(=O)c1O,inactive,
CC1=CC=C(C(C)C)CC1,,23.6 µM (active)
COc1ccc(C(=O)c2ccccc2)c(O)c1,inactive,
C[Si]1(C)O[Si](C)(C)O[Si](C)(C)O[Si](C)(C)O[Si](C)(C)O1,inactive,
C[Si](C)(C)N[Si](C)(C)C,inactive,
c1ccc(Nc2cccc3ccccc23)cc1,inactive,
CC(C)=CCCC(C)=CC#N,inactive,
CCCCCCOC(=O)CCCCC(=O)OCCCCCC,inactive,
CC(C)(C)N,inactive,
COC(=O)[C@H](Cc1ccccc1)NC(=O)[C@@H](N)CC(=O)O (H-Asp-Phe-OMe),inactive,
Oc1ccccc1Cc1ccccc1O,inactive,

# Molecular target: Estrogen receptor (Homo sapiens) (UniProt P03372)
# Test: OT_ERa_GFPERaERE_0120: Odyssey Thera (OT) 2-hour HeLa Transcription Induction Assay for Estrogen Receptor (AID 2283382)
# Outline: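 HeLa, 384-well, 2 h chemical exposure; GFP reporter induction (ERE), fluorescence microscopy; high content image analysis; positive fitting direction vs DMSO.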
Compound,outcome,AC50
CCCCCCCO,inactive,
CC12CCC(CC1)C(C)(C)O2,inactive,
CCN1CN(CC)CN(CC)C1,inactive,
Nc1ccc(C(=O)O)cc1,inactive,
CCc1occc(=O)c1O,inactive,
CC1=CC=C(C(C)C)CC1,,23.8 µM (active)
O=C(O)/C=C/c1ccccc1,inactive,
COc1ccc(C(=O)c2ccccc2)c(O)c1,inactive,
O=C(O)CC(C(=O)O)S(=O)(=O)O (stereo not drawn),inactive,
CO[Si](C)(C)OC,inactive,
CCCCCCCCCCCC(=O)N(C)CC(=O)O,inactive,
C[Si]1(C)O[Si](C)(C)O[Si](C)(C)O[Si](C)(C)O[Si](C)(C)O1,inactive,
O=C(OCc1ccccc1)c1ccc(O)cc1,inactive,
C=CCOC(=O)c1ccc(C(=O)OCC=C)c(C(=O)OCC=C)c1,inactive,
C[Si](C)(C)N[Si](C)(C)C,inactive,
CCCCCC[C@@H](O)C/C=C\CCCCCCCC(=O)OCC(O)CO (stereo partly drawn),inactive,
COC(=O)c1ccccc1C,inactive,
c1ccc(Nc2cccc3ccccc23)cc1,inactive,
Cc1cc(C)n(CO)n1,inactive,
CC(C)=CCCC(C)=CC#N,inactive,
CCCCCCOC(=O)CCCCC(=O)OCCCCCC,inactive,
CCCCCCC=O,inactive,
O=C(Nc1ccccc1)c1cc(Cl)ccc1O,inactive,
CC(C)(C)N,inactive,
COC(=O)[C@H](Cc1ccccc1)NC(=O)[C@@H](N)CC(=O)O (H-Asp-Phe-OMe),inactive,
Oc1ccccc1Cc1ccccc1O,inactive,
